In the OligoGym collection:

molecular target: MAGEA2B; experiment: pooled miR-30 sensor sort-seq; sequence = guide strand; conditions: shRNA
Also: reference of the scale not given here.

**Q.** Which sensor-assay potency score (higher = more potent) does the source give for TCTGAGGACACTCTCCAGCATT here?
**A.** Its sensor-assay potency score (higher = more potent) is -1.1.

**Q.** How did the sensor-assay potency score (higher = more potent) turn out when TTGATGGTAGTCGAGAAGCTGG was run?
**A.** Its sensor-assay potency score (higher = more potent) is -0.963.

**Q.** With TCTTGCATGAGCAGCTTCCTGG as the sequence, how does the sensor-assay potency score (higher = more potent) read?
**A.** The sensor-assay potency score (higher = more potent) was -1.1.

**Q.** For TCTTCCTACTGATTGCTGCTTG, which sensor-assay potency score (higher = more potent) is on record?
**A.** Its sensor-assay potency score (higher = more potent) is -0.703.

**Q.** How did the sensor-assay potency score (higher = more potent) turn out when TTGCATGAGCAGCTTCCTGGGA was run?
**A.** Its sensor-assay potency score (higher = more potent) is -0.244.

**Q.** For TCCAGGTCGGGAAACATTCTTG, which sensor-assay potency score (higher = more potent) is on record?
**A.** The sensor-assay potency score (higher = more potent) was -1.23.

**Q.** With ACCAACTCAACCATCTTCCTAC as the sequence, how does the sensor-assay potency score (higher = more potent) read?
**A.** The sensor-assay potency score (higher = more potent) was -1.03.

**Q.** How did the sensor-assay potency score (higher = more potent) turn out when TAGTGTATGGTGCAGGACTTTC was run?
**A.** The sensor-assay potency score (higher = more potent) was -1.11.

**Q.** With AAAATGAACCAACTCAACCATC as the sequence, how does the sensor-assay potency score (higher = more potent) read?
**A.** The sensor-assay potency score (higher = more potent) was -1.2.

molecular target: MAGEA8; experiment: as above; conditions: shRNA

**Q.** Which sensor-assay potency score (higher = more potent) does the source give for TTCCTCAGCCTTGTAGCGCTGA here?
**A.** The sensor-assay potency score (higher = more potent) was 0.23.

**Q.** Which sensor-assay potency score (higher = more potent) does the source give for TAATCCTCTGCTCTTGTAGTGT here?
**A.** Its sensor-assay potency score (higher = more potent) is -0.188.

**Q.** How did the sensor-assay potency score (higher = more potent) turn out when ATCAATGCCAAAGATCACCTGC was run?
**A.** The sensor-assay potency score (higher = more potent) was 0.274.

**Q.** How did the sensor-assay potency score (higher = more potent) turn out when TTTGATGACACTCTCAAGCATT was run?
**A.** The sensor-assay potency score (higher = more potent) was -0.926.

**Q.** For TTTATGTCTTTATCTCATGTAT, which sensor-assay potency score (higher = more potent) is on record?
**A.** The sensor-assay potency score (higher = more potent) was -0.397.

**Q.** Which sensor-assay potency score (higher = more potent) does the source give for TAGCGCACAGGATCACTGCCGG here?
**A.** Its sensor-assay potency score (higher = more potent) is -0.803.

**Q.** With TGTGGGAATCTGCACATCCATA as the sequence, how does the sensor-assay potency score (higher = more potent) read?
**A.** The sensor-assay potency score (higher = more potent) was -1.63.

**Q.** With TTTCTCATCAAGTGCTTCCCGG as the sequence, how does the sensor-assay potency score (higher = more potent) read?
**A.** Its sensor-assay potency score (higher = more potent) is -0.5.

**Q.** How did the sensor-assay potency score (higher = more potent) turn out when TTCTTTATGTCTTTATCTCATG was run?
**A.** Its sensor-assay potency score (higher = more potent) is -1.14.

**Q.** With TTCTCATCAAGTGCTTCCCGGA as the sequence, how does the sensor-assay potency score (higher = more potent) read?
**A.** The sensor-assay potency score (higher = more potent) was -0.615.

**Q.** With TAGAGGAGGAGGATGCAGCCTT as the sequence, how does the sensor-assay potency score (higher = more potent) read?
**A.** The sensor-assay potency score (higher = more potent) was -0.332.

molecular target: MAGED2; experiment: as above; conditions: shRNA

**Q.** Which sensor-assay potency score (higher = more potent) does the source give for TTGTATTGACCTTTGTATCAGC here?
**A.** The sensor-assay potency score (higher = more potent) was -0.669.

**Q.** TTGATGGGAATCTTCGTCTGGT was tested. Which sensor-assay potency score (higher = more potent) did it give?
**A.** The sensor-assay potency score (higher = more potent) was -0.0413.

**Q.** TTCTTTGATGATGTCCTTCAGC was tested. Which sensor-assay potency score (higher = more potent) did it give?
**A.** Its sensor-assay potency score (higher = more potent) is -0.636.

**Q.** With TCGAGCTCTAATCTCGGCCCTA as the sequence, how does the sensor-assay potency score (higher = more potent) read?
**A.** The sensor-assay potency score (higher = more potent) was -0.609.

**Q.** Which sensor-assay potency score (higher = more potent) does the source give for TTTCTTGGCTTTGACCTTGGGC here?
**A.** The sensor-assay potency score (higher = more potent) was 0.00108.

**Q.** For TTGGGTGAGTCCTTAGTCGTTC, which sensor-assay potency score (higher = more potent) is on record?
**A.** Its sensor-assay potency score (higher = more potent) is -0.156.

**Q.** With TTTTGAGACCTTCACATCCTCT as the sequence, how does the sensor-assay potency score (higher = more potent) read?
**A.** The sensor-assay potency score (higher = more potent) was -1.1.

**Q.** With AACAGAGTCTGCATCATCGAGC as the sequence, how does the sensor-assay potency score (higher = more potent) read?
**A.** The sensor-assay potency score (higher = more potent) was -0.281.

**Q.** How did the sensor-assay potency score (higher = more potent) turn out when TTTGATGATGTCCTTCAGCATG was run?
**A.** Its sensor-assay potency score (higher = more potent) is -1.48.

**Q.** Which sensor-assay potency score (higher = more potent) does the source give for TTCTTTTGTACCTTGCAGGCAA here?
**A.** Its sensor-assay potency score (higher = more potent) is 0.18.

**Q.** For TTTAGCTTCTGCTCCCGCCTGG, which sensor-assay potency score (higher = more potent) is on record?
**A.** The sensor-assay potency score (higher = more potent) was -0.0182.

molecular target: MAGOHB; experiment: as above; conditions: shRNA

**Q.** With TACAATTTCAAGCTCCTGTCGG as the sequence, how does the sensor-assay potency score (higher = more potent) read?
**A.** Its sensor-assay potency score (higher = more potent) is 0.0556.

**Q.** For TTCCATTACACTCTTGTGCACA, which sensor-assay potency score (higher = more potent) is on record?
**A.** Its sensor-assay potency score (higher = more potent) is -0.478.

**Q.** Which sensor-assay potency score (higher = more potent) does the source give for AAACTAAACATTTCAAGTCTTG here?
**A.** The sensor-assay potency score (higher = more potent) was -0.697.

**Q.** How did the sensor-assay potency score (higher = more potent) turn out when TTCTTTTGTAATTTCACTGTCA was run?
**A.** The sensor-assay potency score (higher = more potent) was 0.267.

**Q.** With TCTTCTTTTGTAATTTCACTGT as the sequence, how does the sensor-assay potency score (higher = more potent) read?
**A.** The sensor-assay potency score (higher = more potent) was -0.146.

**Q.** How did the sensor-assay potency score (higher = more potent) turn out when TTCTTCCATTACACTCTTGTGC was run?
**A.** The sensor-assay potency score (higher = more potent) was -0.965.

**Q.** How did the sensor-assay potency score (higher = more potent) turn out when TTTCTGATCATCACATCATTTT was run?
**A.** Its sensor-assay potency score (higher = more potent) is -1.65.

**Q.** How did the sensor-assay potency score (higher = more potent) turn out when TTCGAACTCCAGAAACTCGTGC was run?
**A.** The sensor-assay potency score (higher = more potent) was 0.282.

**Q.** For ATATCTAAGCTTTCCGTCCGGC, which sensor-assay potency score (higher = more potent) is on record?
**A.** Its sensor-assay potency score (higher = more potent) is -0.264.
